Data on 26 compounds can be found in the supplement of paper PMC4709259.

The subject of assay [1] is Jurkat. As to the kind of experiment: mean cell size (FSC-A) relative to DMSO control (fraction of control); higher = larger cells. As to conditions: 48 h. The method, boiled down:
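Jurkat cells at 600 cells/µl were incubated for 1 h and then treated for 48h with the Enzo Screen-Well FDA Approved Drug Library v2.0 at 25µM, with DMSO at 0.9% (v/v) final. Compounds that reduced counts below 20% of controls were retested in 10-fold dilutions down to 25nM. Cell count and mean cell size, taken as forward scatter area, were measured by flow cytometry relative to solvent-only controls. Each plate carried 6-12 controls, and values are means of 3 biological replicates.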

The subject of assay [2] is Jurkat. The assay is described as follows: cell count relative to DMSO control (fraction of control); higher = more cells (less growth inhibition). As to conditions: 48 h.

SMILES strings stand for the structures. Counter-ions that a name gives are not always drawn. ± gives the standard deviation.

`N#Cc1ccc(C(c2ccc(C#N)cc2)n2cncn2)cc1` [Letrozole] (concentration: 25 µM) showed a mean cell size in the assay with Jurkat [1] of 1.01 ± 0.028. The cell count in the assay with Jurkat [2] was determined as 0.798 ± 0.019.
In turn, `NS(=O)(=O)c1cc2c(cc1Cl)N=CNS2(=O)=O` [Chlorothiazide] (concentration: 25 µM) came in with a mean cell size in the assay on Jurkat [1] of 0.926 ± 0.011. In addition, in the assay on Jurkat [2], the cell count was found to be 1.16 ± 0.082.
In turn, `NC12CC3CC(CC(C3)C1)C2` [Amantadine·HCl] (concentration: 25 µM) came in with a mean cell size in the assay with Jurkat [1] of 1.01 ± 0.058. The cell count with Jurkat [2] was found to be 0.749 ± 0.17.
The like results for `CC(C)C[C@H](NC(=O)[C@@H](COC(C)(C)C)NC(=O)[C@H](Cc1ccc(O)cc1)NC(=O)[C@H](CO)NC(=O)[C@H](Cc1c[nH]c2ccccc12)NC(=O)[C@H](Cc1cnc[nH]1)NC(=O)[C@@H]1CCC(=O)N1)C(=O)N[C@@H](CCCNC(=N)N)C(=O)N1CCC[C@H]1C(=O)NNC(N)=O` [Goserelin Acetate] (concentration: 25 µM) were, in that order, 0.953 ± 0.045 and 1.044 ± 0.003.
The compound `CN1CC(=O)N2[C@H](c3ccc4c(c3)OCO4)c3[nH]c4ccccc4c3C[C@@H]2C1=O` [Tadalafil] (concentration: 25 µM) returned a mean cell size in the assay with Jurkat [1] of 0.922 ± 0.05. In the assay on Jurkat [2], this compound returned a cell count of 0.413 ± 0.12.
The like results for `CO[C@H]1O[C@@H]2O[C@@]3(C)CC[C@H]4[C@H](C)CC[C@@H]([C@H]1C)[C@@]24OO3` [Artemether] (concentration: 25 µM) were, in that order, 0.912 ± 0.047 and 0.632 ± 0.0091.
Compound `CO/N=C(\C(=O)N[C@@H]1C(=O)N2C(C(=O)O)=C(COC(C)=O)CS[C@H]12)c1csc(N)n1` [Cefotaxime Acid] (concentration: 25 µM) came in with a mean cell size with Jurkat [1] of 0.944 ± 0.025. This compound showed a cell count with Jurkat [2] of 0.957 ± 0.025.
The like results for `O=C1CC2(CCCC2)CC(=O)N1CCCCN1CCN(c2ncccn2)CC1` [Buspirone·HCl] (concentration: 25 µM) were, in that order, 0.9275 ± 0.0078 and 0.96 ± 0.097.
On the same counts, the results for `CC(=O)OCC(CCn1cnc2cnc(N)nc21)COC(C)=O` [Famciclovir] (concentration: 25 µM) are 0.925 ± 0.053 and 0.465 ± 0.18.
For `CC[C@]1(O)C[C@H]2CN(CCc3c([nH]c4ccccc34)[C@@](C(=O)OC)(c3cc4c(cc3OC)N(C=O)[C@H]3[C@@](O)(C(=O)OC)[C@H](OC(C)=O)[C@]5(CC)C=CCN6CC[C@]43[C@@H]65)C2)C1` [Vincristine Sulfate] (concentration: 25 nM), the mean cell size with Jurkat [1] is 0.985 ± 0.011. Also, the cell count with Jurkat [2] amounted to 0.083 ± 0.066.
The like results for `NCCS` [Cysteamine·HCl] (concentration: 25 µM) were, in that order, 0.957 ± 0.034 and 0.513 ± 0.13.
The like results for `CC(C)(C)NCC(O)COc1cccc2c1CC(O)C(O)C2` (configuration not stated) [Nadolol] (concentration: 25 µM) were, in that order, 0.928 ± 0.041 and 0.487 ± 0.059.
For the compound `NC[C@@H]1O[C@H](O[C@H]2[C@@H](O)[C@H](O[C@@H]3[C@@H](O)[C@H](N)C[C@H](N)[C@H]3O[C@H]3O[C@H](CN)[C@@H](O)[C@H](O)[C@H]3N)O[C@@H]2CO)[C@H](N)[C@@H](O)[C@@H]1O` [Neomycin Sulfate] (concentration: 25 µM), the mean cell size with Jurkat [1] was 0.935 ± 0.018. Also, the cell count with Jurkat [2] is 0.944 ± 0.038.
On the same counts, the results for `CC(CN1c2ccccc2Sc2ccccc21)N(C)C` (configuration not stated) [Promethazine·HCl] (concentration: 25 µM) are 0.994 ± 0.023 and 0.717 ± 0.16.
In the assay on Jurkat [1], `CCOC(=O)C1=C(COCCN)NC(C)=C(C(=O)OC)C1c1ccccc1Cl` (configuration not stated) [Amlodipine] (concentration: 25 µM) yielded a mean cell size of 1.06 ± 0.053. Further, the cell count in the assay with Jurkat [2] is 0.268 ± 0.055.
Turning to `CC(C)(C(=O)O)c1ccc(C(O)CCCN2CCC(C(O)(c3ccccc3)c3ccccc3)CC2)cc1` (configuration not stated) [Fexofenadine·HCl] (concentration: 25 µM), the mean cell size in the assay on Jurkat [1] was found to be 0.996 ± 0.041. Moreover, the cell count with Jurkat [2] was found to be 0.725 ± 0.024.
The like results for `CN(C)/N=N/c1[nH]cnc1C(N)=O` [Dacarbazine] (concentration: 25 µM) were, in that order, 0.981 ± 0.048 and 0.836 ± 0.093.
On the same counts, the results for `Brc1c(NC2=NCCN2)ccc2nccnc12` [Brimonidine] (concentration: 25 µM) are 0.954 ± 0.027 and 0.9 ± 0.091.
The like results for `C[C@]12C=CC(=O)C=C1CC[C@@H]1[C@@H]2C(=O)C[C@@]2(C)[C@H]1CC[C@]2(O)C(=O)CO` [Prednisone] (concentration: 25 µM) were, in that order, 1 ± 0.042 and 0.689 ± 0.13.
In the assay with Jurkat [1], `COc1cc(CNC(=O)CCCC/C=C/C(C)C)ccc1O` [Capsaicin] (concentration: 25 µM) came in with a mean cell size of 0.903 ± 0.021. In addition, the cell count in the assay on Jurkat [2] is 0.901 ± 0.08.
The like results for `NCC(=O)CCC(=O)O` [Aminolevulinic Acid·HCl] (concentration: 25 µM) were, in that order, 0.911 ± 0.013 and 0.638 ± 0.08.
Turning to `Nc1nc(=O)n([C@@H]2CS[C@H](CO)O2)cc1F` [Emtricitabine] (concentration: 25 µM), the mean cell size in the assay on Jurkat [1] was 1.03 ± 0.019. In addition, the cell count in the assay on Jurkat [2] was 0.581 ± 0.14.
`COc1cc2nc(N3CCN(C(=O)c4ccco4)CC3)nc(N)c2cc1OC` [Prazosin·HCl] (concentration: 2.5 µM): in the assay with Jurkat [1], the mean cell size stood at 1.03 ± 0.056. This compound also registered a cell count in the assay on Jurkat [2] of 0.484 ± 0.18.
On the same counts, the results for `Cc1cn(-c2cc(NC(=O)c3ccc(C)c(Nc4nccc(-c5cccnc5)n4)c3)cc(C(F)(F)F)c2)cn1` [Nilotinib] (concentration: 25 µM) are 0.979 ± 0.037 and 0.762 ± 0.086.
Take `CC(=O)S[C@@H]1CC2=CC(=O)CC[C@]2(C)[C@H]2CC[C@@]3(C)[C@@H](CC[C@@]34CCC(=O)O4)[C@H]12` [Spironolactone] (concentration: 25 µM): the mean cell size with Jurkat [1] is 1.01 ± 0.062. The same compound gave a cell count in the assay on Jurkat [2] of 0.455 ± 0.032.
For the compound `CC(C)[C@H](N)C(=O)OCC(CO)OCn1cnc2c(=O)[nH]c(N)nc21` (some centres not stated) [Valganciclovir·HCl] (concentration: 25 µM), the mean cell size in the assay with Jurkat [1] was found to be 1.06 ± 0.054. Also, the cell count with Jurkat [2] amounted to 0.892 ± 0.099.
